DT40 TDP1 CPT = qHTS for Inhibitors of human tyrosyl-DNA phosphodiesterase 1 (TDP1): qHTS in cells in presence of CPT; 420,000 tested, 12% active; Potency, µM (top dose mostly 46.2 µM), without a hit: at the top dose activity change, negative = growth inhibition, usual class: inhibitors; AID 686979, 2013; chicken DT40 Tdp1-/-;hTDP1 cells + 20 nM CPT, ATP luminescence, 48 h; further: potency means the concentration at half of the fitted maximal effect; on the % scale 0 is the no-effect control and ±100 the full control effect; nearly all actives have a fitted effect of over 55% in size
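Chicken DT40 Tdp1-/- cells stably complemented with human TDP1 were seeded at 400 cells/well in medium containing 20 nM camptothecin, exposed to pin-transferred compounds, and grown at 37 °C for at least 48 hr. Viability was read as ATP luminescence.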
IL-1B inflam inh = qHTS for Inhibitors of Inflammasome Signaling: IL-1-beta AlphaLISA Primary Screen; THP-1 LPS/ATP IL-1B secretion, AlphaLISA, 16 h; stronger effect = lower value; activity change, % at 57.5 µM; 360,000 tested, 4.7% active; in the data active means activity change below about -50%; inconclusive means mostly about -30% to -49%; further: on the % scale 0 is the no-effect control and ±100 the full control effect
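Secreted IL-1B measured by AlphaLISA bead assay after 16 h compound exposure of THP-1 cells; compounds (final up to 57.5 uM) added 1 h before LPS (250 ng/mL) and ATP (1.25 mM) stimulation; lower signal means less secretion.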
TDP1 cell noCPT = qHTS for Inhibitors of human tyrosyl-DNA phosphodiesterase 1 (TDP1): qHTS in cells in absence of CPT | DT40 Tdp1-/- hTDP1 cells, no CPT, ATP luminescence, 48 h | Potency, µM (highest dose often 46.2 µM), without a hit: at the top dose activity change, negative = growth inhibition, usual class: inhibitors | 420,000 tested, 15% active; further: potency means the concentration at half of the fitted maximal effect; on the % scale 0 is the no-effect control and ±100 the full control effect; nearly all actives have a fitted effect of over 55% in size
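Seeded 400 DT40-hTDP1 cells/well (vehicle DMSO, no 20 nM CPT); pinned compounds; ≥48 hr at 37 °C; CellTiter-Glo luminescence as viability measure.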
ClpP mod = qHTS Assay for Activators of ClpP. AID 651965, 2013. 340,000 tested, 1.9% active. Potency, µM (doses to about 57.5 µM), inactives show at the top dose activity change, negative = active. purified B. subtilis ClpP, FRET peptide cleavage, 20 min; active means well fitted falling curve with a large enough effect; inconclusive means small, poorly fitted or top-dose-only effect; inactive means no such curve, though single readings can be large or run the other way; further: potency means the concentration at half of the fitted maximal effect; the source files actives as falling curves though it sought activators and does not explain the sign; nearly all actives have a fitted effect of over 65% in size
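Purified B. subtilis ClpP, 10 microg/mL final in Tris/HCl pH8 with KCl, BSA, glycerol and Tween-20, cleaved an Abz/nitrotyrosine-quenched decapeptide. Fluorescence (ex 320, em 430) was read at 0 and 20 min at room temperature. Delta was normalized to 5.8 microM ADEP and DMSO/no-enzyme controls.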
DRD3 agonist = qHTS of D3 Dopamine Receptor Agonist: qHTS. 410,000 tested, 0.58% active. max activation, %. D(3) dopamine receptor (Homo sapiens), P35462. D3R DiscoveRx beta-arrestin cells, luminescence, 90 min. AID 652048, 2013; in the data active means max activation above about 30%; further: 0% is about no effect
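Cells at 1500/well, incubated overnight, then treated with pinned compounds (dopamine as control) for 90 min at 37 degrees C. DiscoveRx reagent added for 30 - 60 minutes at room temperature; luminescence read.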
D3 antag = qHTS of D3 Dopamine Receptor Antagonist: qHTS | D(3) dopamine receptor (Homo sapiens), P35462 | max response, negative = inhibition, % | 360,000 tested, 2.5% active | D3R cells, DiscoveRx beta-arrestin luminescence, antagonist mode; stronger effect = lower value | AID 652054, 2013; in the data active means max response below about -50%; inconclusive means no clear call, values can overlap the other calls; further: on the % scale 0 is the no-effect control and ±100 the full control effect
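Cells expressing the human receptor were seeded at 1500 cells/well, incubated overnight at 37 degrees C in 5% CO2, then exposed to library compounds with dopamine controls for 90 minutes at 37 degrees C before luminescent detection.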
* hit, by the source's call; ? = inconclusive; · = not tested or not shown; ! = not active in a repeat; [ ] = another dose, or the depositor's remark. Rows were chosen to be rich in hits. Some 21% of all compounds tested hit in one or more screens of this group. Unless noted, the call rests on the fitted dose curve; in most records, active means well fitted inhibition curve with a large enough effect; inconclusive means small, poorly fitted or top-dose-only effect; inactive means flat fitted curve, though single readings scatter.

SMILES | DT40 TDP1 CPT | IL-1B inflam inh | TDP1 cell noCPT | ClpP mod | DRD3 agonist | D3 antag
C[C@@H]1CCCCO[C@H](CN(C)Cc2ccccc2)[C@@H](C)CN([C@H](C)CO)C(=O)c2cc(NC(=O)c3ccccc3)ccc2O1 | ? | -17 | 18µM* | -4% | 8 | 9
O=C(OCC(=O)c1ccc([N+](=O)[O-])cc1)/C(=C\c1ccc(Cl)cc1)NC(=O)c1ccccc1 | ? | ? | ? | -3% | -7 | 26
Cc1cc(C)c(S(=O)(=O)N2Cc3ccccc3-n3nncc3C2)c(C)c1 | 5.2µM* | 11 | 2.1µM* | 1% | 6 | -14
CCc1cccc(C)c1NC(=S)N1CC2CC(C1)c1cccc(=O)n1C2 (stereo unspecified) | -14% | 38 | -16% | -2% | 5 | -10
COC1=CC(=O)OC(CCc2ccc3c(c2)OCO3)C1 (stereo unspecified) | 4% | -19 | -6% | 0% | 13 | -22
CCNc1nc(Cl)nc(NC(C)C)n1 | 25% | -11 | 0% | 0% | 10 | 60
Cc1cccc(C)c1-n1nnnc1C(c1cccs1)N1CCC2(CC1)C(=O)NCN2c1ccccc1 (stereo unspecified) | 15µM* | -4 | 15µM* | 0% | 1 | 3
O=C(c1csnn1)N1CCC[C@@]2(CCN(Cc3ccncc3)C2)C1 | -4% | · | -12% | · | · | ·
COC(=O)C1=C(c2c(C)noc2C)C[C@@H]2CC[C@H]1N2C(=O)NCc1ccco1 | 1% | 11 | -2% | 1% | 3 | -19
Cc1cc(C)cc(OCC(=O)Nc2ccc(Cl)cc2C(=O)c2ccccc2)c1 | -5% | · | 0% | 5% | 4 | ·
CCN(c1ccccc1)S(=O)(=O)c1ccc(C(=O)NC2CCCCC2)cc1 | ? | 24 | 16µM* | -1% | 2 | 13
COc1ccc(NC(=O)c2oc3ccc(S(=O)(=O)N(C)C4CCCCC4)cc3c2C)cc1 | 10µM* | · | 8.2µM* | -20% | 3 | ·
Cc1ccccc1S(=O)(=O)N1C[C@H]2[C@H]3C(=O)N(C4CCCCC4)C(=O)[C@H]3CC(=O)[C@H]2[C@@H]1c1ccc(Cl)cc1 | ? | ? | ? | -4% | -5 | -15
COc1ccc(CN2CCN(c3ncnc4sc5c(c34)CCCC5)CC2)cc1F | 8.2µM* | · | 5.2µM* | -12% | -10 | ·
CCOC(=O)c1c(C)[nH]c(C)c1S(=O)(=O)N1CCC(C(=O)N2CCN(c3ccc(Cl)cc3)CC2)CC1 | ? | · | ? | 0% | 0 | ·
c1ccc(CCN2CCCCC2)cc1 | 2% | · | -2% | 1% | · | ·
CC1(C)C(=O)C=C[C@]2(C)[C@H]3CC[C@@]4(C)[C@H](c5ccoc5)OC(=O)[C@H]5O[C@]54[C@]3(C)[C@H](O)C[C@@H]12 | -5% | 20 | -20% | 2% | 10 | -6
c1ccc2c(N3CCNCC3)nsc2c1 | 10µM* | -54* | 13µM* | · | -11 | -70*
CCOc1ccc(-n2c(/C=C/c3ccccc3)nc3ccccc3c2=O)cc1 | ? | · | ? | -2% | -3 | ·
CCCCCCC(Cl)(Cn1ccnc1)c1ccccc1 (stereo unspecified) | ? | -18 | 15µM* | ? | -24 | 11
Clc1ccc(N2CCN(Cc3ccccc3Cl)CC2)cc1 | -24% | 4 | -6% | 1% | -24 | -22
C[N+]1(CC2COC(c3ccccc3)(c3ccccc3)O2)CCCCC1 (stereo unspecified) | ? | · | 19µM* | · | 4 | ·
Cc1ccc(S(=O)(=O)N(C)C[C@H]2Oc3cc(Br)ccc3S(=O)(=O)N([C@H](C)CO)C[C@@H]2C)cc1 | 12% | 0 | 9% | 2% | 6 | 20
COC(=O)[C@]12CCC(C)(C)C[C@H]1[C@H]1C(=O)C=C3[C@@]4(C)C=C(C#N)C(=O)C(C)(C)[C@@H]4CC[C@@]3(C)[C@]1(C)CC2 | 1.2µM* | · | 1.1µM* | · | -20 | ·
CN1CCN(c2cn[nH]c(=O)c2Cl)CC1 | -2% | 19 | -2% | · | -13 | -14
SMILES | DT40 TDP1 CPT | IL-1B inflam inh | TDP1 cell noCPT | ClpP mod | DRD3 agonist | D3 antag
CCOC(=O)[C@]12Cc3cc(C)ccc3[C@H]1N(C1CCCCC1)C(=O)c1cc(OC)ccc12 | 1.2µM* | -111* | 1µM* | -1% | -10 | -64*
O=[N+]([O-])c1ccc(NC2CCN(Cc3ccccc3)CC2)c2ccncc12 | ? | 15 | ? | · | -25 | -74*
COc1cccc(C(O)c2nc(-c3ccncc3)cs2)c1 (stereo unspecified) | 23µM* | 13 | 9.2µM* | -1% | 13 | 14
COc1cc2c(cc1OC)C13CCN4CC5CCOC6CC(=O)N2C1C6C5CC43 (stereo unspecified) | 8% | 30 | 10% | · | -12 | 9
CC1C(=O)OC2CCN3CC4OC4(COC(=O)C(C)(O)C1(C)O)C23 (stereo unspecified) | 2% | 17 | 3% | 4% | 7 | 12
Cc1ccc(NC(=O)c2cccn(Cc3ccccc3C)c2=O)c(C)c1 | -11% | · | -23% | -2% | 2 | ·
CCOc1ccc(-c2cc(C)[n+](CCc3ccc(OC)c(OC)c3)c(-c3ccc(OCC)cc3)c2)cc1 | 0.82µM* | -109* | 1.2µM* | ? | -7 | -10
O=C(NCC(c1cccs1)N1CCOCC1)c1cc([N+](=O)[O-])cc([N+](=O)[O-])c1 (stereo unspecified) | -29% | -62* | ? | -4% | 1 | -7
COc1cccc(-c2nc3cc4c(cc3cc2CN(C(=O)c2cccs2)C2CC2)CCC4)c1OC | ? | · | 16µM* | · | · | ·
CN1CC(C(=O)c2cccs2)C(c2ccc(Cl)cc2)C1 (stereo unspecified) | ? | -17 | ? | · | -25 | -75*
CC(C)[C@@]1(NC(=O)[C@@H]2C[C@@H]3c4cccc5[nH]cc(c45)C[C@H]3N(C)C2)O[C@@]2(O)[C@@H]3CCCN3C(=O)[C@H](Cc3ccccc3)N2C1=O | 27µM*! | 0 | 19µM*! | 0% | -59 | -96*
O=C(CCC(=O)N1C[C@H]2C[C@@H](C1)c1cccc(=O)n1C2)NCc1ccc(F)cc1 | 12% | 21 | 2% | -4% | 20 | 25
O=C(NC1CC1)c1cn(Cc2ccccc2)nc1-c1ccccc1 | 12% | -4 | -16% | · | -9 | 9
O=C(Cc1ccccc1)Oc1ccccc1N1C(=O)CCC1=O | -4% | 47 | -7% | -5% | -3 | 9
COc1ccccc1-n1c(-c2ccoc2)nc2ccccc2c1=O | 12µM* | 5 | 18µM* | -2% | -1 | 1
C=C[C@H]1CN2CC[C@H]1C[C@H]2c1[nH]c2ccccc2c1CCO | 14% | · | -26% | · | · | ·
CN1CCc2nc(SCc3ccccc3Br)c(C#N)cc2C1 | ? | -17 | 18µM* | -8% | -11 | -81*
Cc1cc(C)c(Cn2c3ccccc3c3cnn(CC(=O)NCc4ccc(Cl)cc4)c(=O)c32)c(C)c1 | ? | · | 23µM* | -18% | -9 | ·
